Test [1] can be described thus: qHTS profiling for inhibitors of Plasmodium falciparum proliferation (AID 504749).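 For activity, negative = inhibition: 0% = DMSO vehicle and full inhibition = artemisinin control.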 Note: nearly all actives have a fitted effect of over 60% in size. The settings on record: P. falciparum in erythrocytes, SYBR Green DNA, 72 h. In short, it runs like this:
(§1)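 Readout was DNA-dye fluorescence from lysed cultures, ex 485/em 535 nm. Parasitized red cells had grown 72 h with compound; data scaled between 0.29 uM artemisinin and DMSO wells and corrected using vehicle-only plates.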

A further test has as its system 3D7. Described as above. As to conditions: P. falciparum in erythrocytes, SYBR Green DNA, 72 h; series mostly up to 28.7 µM. In short, it runs like this:
as §1

The next test concerns 7G8. The test is described as above. The settings on record: P. falciparum in erythrocytes, SYBR Green DNA, 72 h; series mostly up to 28.7 µM. In a few lines: as §1
For another test, the system named is AA1029. The test is described as above. As to conditions: P. falciparum in erythrocytes, SYBR Green DNA, 72 h; series mostly up to 28.7 µM. In a few lines:
as §1

A further test deals with AS120. The test is described as above. As to conditions: P. falciparum in erythrocytes, SYBR Green DNA, 72 h; series mostly up to 28.7 µM. In short, it runs like this: as §1
A further test deals with ATS189. Described as above. The settings on record: P. falciparum in erythrocytes, SYBR Green DNA, 72 h; series mostly up to 28.7 µM. In a few lines:
as §1

[2] abbreviates: at 28.7 µM (top of the series), parasite line A.
The mark [3] stands for this setting: at 28.7 µM (top of the series), parasite line B.

Our source for the activity, negative = inhibition and Potency values is PubChem BioAssay (NCATS).

Inconclusive results are not listed. A number with no mark means an inactive call. The source made the active and inactive calls. Calls come from the whole dose curve; as a rule, active = well fitted inhibition curve with a large enough effect; inconclusive = small, poorly fitted or top-dose-only effect; inactive = flat fitted curve, though single readings scatter.
Potency is the fitted concentration of half-maximal effect.

`CC12CCC(C[N+](C)(CCC[N+](C)(C)C)C1)C2(C)C` (stereo not given): the results for the activity, negative = inhibition in test [1] (setting [2]) and in test [1] (setting [3]) were 7.03% and 18.6%, respectively. For the same molecule, the Potency entry in the test with 3D7, with 7G8, with AA1029, in the test on AS120 and in the test on ATS189 was “inactive” each time.
On to `CN1C(=O)OC(C)(C)C1=O`, for which the activity, negative = inhibition in test [1] (at 12.8 µM (top of the series), parasite line A) was -13.9%; in test [1] (at 12.8 µM (top of the series), parasite line B) it was 4.58%. In addition, the Potency entry with 3D7, with 7G8, in the test on AA1029, in the test on AS120 and with ATS189 was “inactive” throughout.
For `O=C(O[C@H]1CN2CCC1CC2)N1CCc2ccccc2[C@@H]1c1ccccc1`, the activity, negative = inhibition is -23.3% in test [1] (setting [2]) and -19.3% in test [1] (setting [3]). In addition, the Potency result with 3D7, in the test on AS120 and in the test on ATS189 was “inactive” each time. Also, in the test on 7G8, the Potency is 5.62 µM (active).
With `O=C(O)Cc1nn(Cc2ccc(Br)cc2F)c(=O)c2ccccc12`, the activity, negative = inhibition in test [1] (setting [2]) was 0.835%; in test [1] (setting [3]), -5.83%. The Potency entry with 3D7, with 7G8, in the test on AA1029, with AS120 and with ATS189 was “inactive” in each case.
Take `CC(C)CCC[C@@H](C)[C@H]1CC[C@H]2[C@@H]3CC=C4C[C@@H](O)CC[C@]4(C)[C@H]3CC[C@]12C`: the figures for the activity, negative = inhibition in test [1] (setting [2]) and in test [1] (setting [3]) were 4.96% and -1.65%, respectively. Besides, the Potency result in the test on 3D7, in the test with 7G8, in the test on AA1029, in the test on AS120 and in the test with ATS189 was “inactive” throughout.
On to `CCCCCCCCCCCCCCCCCC(=O)OCC(C)O` (stereo not given), for which the results for the activity, negative = inhibition in test [1] (setting [2]) and in test [1] (setting [3]) were 4.03% and -12.1%, respectively. Besides, the Potency entry in the test with 3D7, in the test with 7G8, in the test with AA1029, in the test on AS120 and in the test on ATS189 was “inactive” throughout.
`ClC(Cl)Cl`: the figures for the activity, negative = inhibition in test [1] (setting [2]) and in test [1] (setting [3]) were 5.74% and 10.9%, respectively. Further, the Potency result in the test on 3D7, in the test on 7G8, in the test with AA1029, in the test on AS120 and with ATS189 was “inactive” throughout.
For the molecule `CCCc1nc(C(C)(C)O)c(C(=O)OCc2oc(=O)oc2C)n1Cc1ccc(-c2ccccc2-c2nn[nH]n2)cc1`, the activity, negative = inhibition was -15.7% in test [1] (setting [2]) and -20.3% in test [1] (setting [3]). Also, the Potency result with 3D7, in the test with 7G8, in the test with AA1029, in the test on AS120 and in the test with ATS189 was “inactive” throughout.
Regarding `CC(/C=C/C=C(\C)C(=O)O[C@@H]1O[C@H](CO[C@@H]2O[C@H](CO)[C@@H](O)[C@H](O)[C@H]2O)[C@@H](O)[C@H](O)[C@H]1O)=C\C=C\C=C(C)\C=C\C=C(/C)C(=O)O[C@@H]1O[C@H](CO[C@@H]2O[C@H](CO)[C@@H](O)[C@H](O)[C@H]2O)[C@@H](O)[C@H](O)[C@H]1O`, the values for the activity, negative = inhibition in test [1] (setting [2]) and in test [1] (setting [3]) were 7.84% and -1.1%, respectively. Also, the Potency entry in the test with 3D7, in the test with 7G8, in the test with AA1029, in the test on AS120 and with ATS189 was “inactive” each time.
As for `Cc1cccc(C)c1NC(=O)NC1=CCCN1C`, the activity, negative = inhibition in test [1] (setting [2]) was 5.4%; in test [1] (setting [3]) it was 1.38%. The Potency result in the test with 3D7, in the test with 7G8, in the test on AA1029 and in the test with ATS189 was “inactive” throughout.
As to `CN[C@@H]1[C@H](O[C@H]2[C@H](O[C@H]3[C@H](O)[C@@H](O)[C@H](N=C(N)N)[C@@H](O)[C@@H]3N=C(N)N)O[C@@H](C)[C@]2(O)C=O)O[C@@H](CO)[C@H](O)[C@H]1O`, the activity, negative = inhibition in test [1] (setting [2]) is 5.41%; in test [1] (setting [3]), 15.5%. Besides, the Potency entry in the test on 3D7, in the test with 7G8, with AA1029, in the test with AS120 and in the test on ATS189 was “inactive” each time.
`CCCCCCCCCCCCCC(=O)OCC(COP(=O)([O-])OCC[N+](C)(C)C)OC(=O)CCCCCCCCCCCCC` (stereo not given): the activity, negative = inhibition in test [1] (setting [2]) was 4.09%; in test [1] (setting [3]) it was -2.15%. For the same molecule, the Potency result with 3D7, with 7G8, in the test on AA1029, in the test with AS120 and in the test on ATS189 was “inactive” each time.
Take `NC(=S)N=Nc1ccc(NN=C(N)N)cc1`: the Potency was 10 µM (active) in test [1] (parasite line A); 10 µM (active) in test [1] (parasite line B); 12.6 µM (active) with 3D7; 10 µM (active) with 7G8; 12.6 µM (active) in the test with AA1029; 12.6 µM (active) in the test with AS120. Further, the Potency with ATS189 was 10 µM (active).
As to `CO/N=C(\C(=O)N[C@@H]1C(=O)N2C(C(=O)[O-])=C(C[n+]3cccc4c3CCC4)CS[C@H]12)c1csc(N)n1`, the activity, negative = inhibition in test [1] (setting [2]) was 12.2%; in test [1] (setting [3]) it was 2.56%. Also, the Potency result in the test on 3D7, in the test with 7G8, in the test on AA1029, in the test with AS120 and in the test with ATS189 was “inactive” throughout.
`O=P(O)(O)CP(=O)(O)O`: the activity, negative = inhibition in test [1] (setting [2]) was 11.8%; in test [1] (setting [3]) it was 12.6%. Also, the Potency entry in the test with 3D7, in the test with 7G8, in the test with AA1029, in the test with AS120 and with ATS189 was “inactive” throughout.
For the molecule `CN(C)CCCSc1ccccc1NC(=O)/C=C/c1ccccc1`, the results for the activity, negative = inhibition in test [1] (setting [2]) and in test [1] (setting [3]) were 13.3% and 3.42%, respectively. The Potency result with 3D7, with 7G8, with AS120 and with ATS189 was “inactive” throughout.
With `CNC(=O)C[C@@H](N)C(=O)N[C@@H](C(=O)N[C@@H]1C(=O)N2[C@@H]1SC(C)(C)[C@@H]2C(=O)O)c1ccc(O)cc1`, the activity, negative = inhibition in test [1] (setting [2]) was 11.3%; in test [1] (setting [3]), 15.8%. Also, the Potency entry in the test on 3D7, in the test on 7G8, in the test on AA1029, with AS120 and in the test on ATS189 was “inactive” throughout.
In the case of `C[C@]12CCC(=O)C[C@@H]1CC[C@@H]1[C@@H]2CC[C@]2(C)C=CC[C@@H]12`, the activity, negative = inhibition in test [1] (setting [2]) is -20.9%; in test [1] (setting [3]), -5.73%. The Potency entry with 3D7, with AA1029, in the test with AS120 and in the test on ATS189 was “inactive” each time.
With `NC(=O)CC[C@@H]1NC(=O)[C@H](Cc2ccccc2)NC(=O)[C@H](Cc2ccc(O)cc2)NC(=O)[C@@H](N)CSSC[C@@H](C(=O)N2CCC[C@H]2C(=O)N[C@@H](CCCN=C(N)N)C(=O)NCC(N)=O)NC(=O)[C@H](CC(N)=O)NC1=O`, the activity, negative = inhibition in test [1] (setting [2]) is 1.66%; in test [1] (setting [3]), -0.62%. Besides, the Potency result in the test with 3D7 and in the test with AA1029 was “inactive” throughout.
As for `Cc1cccc(Nc2ncccc2C(=O)O)c1C`, the activity, negative = inhibition in test [1] (setting [2]) is 2.92%; in test [1] (setting [3]), 1.25%. Further, the Potency result in the test with 3D7, in the test on 7G8, in the test with AA1029, with AS120 and in the test on ATS189 was “inactive” in each case.
For `O=C1c2ccccc2C(=O)c2c1ccc(O)c2O`, the activity, negative = inhibition in test [1] (setting [2]) was 4.44%; in test [1] (setting [3]) it was -3.93%. Further, the Potency entry with 3D7, in the test with 7G8, in the test with AA1029, in the test with AS120 and in the test on ATS189 was “inactive” each time.
